Screening results from PubChem BioAssay.
Hits are enriched below; roughly 6.5% of the tested compounds scored in any of these assays.
HCMV antiviral – human cytomegalovirus inhibition; HFF cells, HCMV-luciferase reporter, 72 h; stronger effect = lower value; activity change, negative = inhibition, % at 57.5 µM; 410,000 compounds, 4.5% hits; in the data active means activity change below about -60%; inconclusive means no clear call, values can overlap the other calls; inactive means above about -39%
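Steps: HFFs plated, 16 h 37C; compounds added; HCMV-luciferase added to MOI 1 PFU/cell; 72 h 37C; OneGlo reagent, 5 min room temperature; luminescence read, normalized to controls.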
FMDV antiviral – antivirals against foot and mouth disease virus; FMDV antiviral cell-based qHTS; Potency, µM (top dose mostly 57.9 µM), without a hit: at the highest dose activity change, negative = inhibition, most hits filed as inhibitors; 410,000 compounds, 1.2% hits; AID 1159524; calls by dose curve; tested in HEK293T cells; further: read-out not given here; potency means the concentration at half of the fitted maximal effect; nearly all actives have a fitted effect of over 45% in size
LASV entry inh – Lassa virus entry inhibition; Lassa virus pseudotype entry inhibition, cell reporter; Potency, µM (titrated, usually from 37.9 µM), without a hit: top-dose activity change, negative = inhibition, hits mostly inhibitors; 300,000 compounds, 1.2% hits; AID 540256; calls by dose curve; tested in HEK293 cells; further: potency means the concentration at half of the fitted maximal effect; nearly all actives have a fitted effect of over 50% in size
VACV Venus inh – vaccinia inhibition (Venus reporter). Vaccinia virus Venus reporter expression, fluorescence. Potency, µM (titrated, usually from 36.5 µM), inactives show top-dose activity change, negative = inhibition, most hits filed as inhibitors. 330,000 compounds, 0.46% hits. AID 720580; calls by dose curve; tested in A549 cells; further: potency means the concentration at half of the fitted maximal effect; nearly all actives have a fitted effect of over 30% in size
Vaccinia mCherry – vaccinia inhibition (mCherry reporter) | Vaccinia virus mCherry reporter infection, fluorescence | Potency, µM (top dose mostly 36.5 µM), without a hit: at the highest dose activity change, negative = inhibition, hits mostly inhibitors | 310,000 compounds, 0.63% hits; calls by dose curve; tested in A549 cells; further: potency means the concentration at half of the fitted maximal effect; nearly all actives have a fitted effect of over 35% in size
Marburg entry inh – Marburg virus entry inhibition; Marburg virus pseudotyped entry inhibition, cell reporter; Potency, µM (top dose mostly 37.8 µM), without a hit: top-dose activity change, negative = inhibition, usual class: inhibitors; 300,000 compounds, 1.8% hits; AID 540276; calls by dose curve; tested in HEK293 cells; further: potency means the concentration at half of the fitted maximal effect
The depositor's hits bear a star; i = inactive; ? = inconclusive; / = no result shown; ! = a repeat was not active; [ ] = dose if it differs, or a comment. On the % scale 0 is the no-effect control and ±100 the full control effect.

SMILES	HCMV antiviral	FMDV antiviral	LASV entry inh	VACV Venus inh	Vaccinia mCherry	Marburg entry inh
O=C1C(N2CCOCC2)=C(n2nnc3ccccc32)C(=O)c2ccccc21	-100.4*	10µM*	?	?	?	7.94µM*
CCOC(=O)C1=Nc2cccc3c(O)ccc1c23	15.7	/	/	/	/	/
CO[C@H]1[C@H](NC(=O)c2ccsc2)c2ccccc2C12CCN(Cc1ccc3c(c1)OCO3)CC2	/	-2.8%	/	-7.7%	-17.7%	/
C=CCN1C[C@@H](C)N([C@H](c2ccc(C(=O)N(CC)CC)cc2)c2cccc(OC)c2)C[C@@H]1C	/	/	?	/	/	15.8µM*
CCOc1ccccc1NC(=O)Cn1c(=O)n(-c2ccc(C)cc2)c(=O)c2c1cnn2C	13.0	0.0%	-16.8%[46.1 µM]	8.2%	-4.2%	21.0%[46.1 µM]
CCCn1c(N)c(C(=O)CN(C)CC(=O)Nc2ccccc2CC)c(=O)[nH]c1=O	-103.3*	-29.2%	/	/	/	/
O=C(C[n+]1ccncc1)c1cccc2ccccc12	/	/	/	6.0%	-9.0%	/
COc1ccccc1CCn1cnc(-c2ccc(OC)c(OC)c2)c1C(C)C	-108.5*	?	/	-14.3%	1.9%	/
COc1ccc(C(C(=O)NC2CCCC2)N(C(=O)c2ccco2)c2ccc3c(c2)OCO3)cc1OC (stereo unspecified)	-75.0*	12.1%	-2.0%	-18.0%	/	-1.4%
COc1ccc(C(C(=O)NC2CCCCC2)N(C(=O)CCl)c2ccc(Cl)cc2)cc1 (stereo unspecified)	-101.3*	15.8µM*	?	-26.1%	-10.5%	?
CC1CC(C)(C)CC2(C1)NC(=O)N(CC(=O)N1CCN(Cc3ccc(C#N)cc3)CC1)C2=O (stereo unspecified)	-84.2*	?	?	-25.0%	?	?
CC(NC(=O)c1cccc(C(F)(F)F)c1)C(c1ccccc1)N1CCOCC1 (stereo unspecified)	-62.5*	-23.3%	-6.6%	-18.6%	-11.6%	-16.8%[46.1 µM]
C=CCOC(=O)N[C@H](c1ccc(-c2ccccc2)cc1)[C@H](C)C=CCC(=O)OC	/	/	?	/	/	-3.8%[14.2 µM]
N#Cc1c(NCCN)nc(NCc2ccccc2)c2c1CCN(Cc1ccccc1)C2	/	-16.6%	6.9%	-21.0%	-8.4%	?
CCNC(=S)NNC(=O)c1cc(-c2cccc(C)c2)nc2ccccc12	118.2	5.0%	?	/	/	-29.2%
CC(=O)Nc1ccc(NC(=O)C(C)OC(=O)c2c(C)nn(-c3ccccc3)c2Cl)cc1 (stereo unspecified)	14.2	-18.6%	3.55µM*	-10.5%	1.8%	-8.8%
COc1cc2c(cc1NC(=O)c1cccc([N+](=O)[O-])c1C)oc1ccccc12	-8.0	20.0%	-5.7%	/	/	-28.2%
CCc1cc2c(nc1CC)CCCN2S(=O)(=O)c1ccc(C#N)cc1	24.3	/	/	/	/	/
COC(=O)C1Cc2ccccc2CN1C(=O)CCl (stereo unspecified)	?	22.4µM*	?	?	-24.6%	7.08µM*
CCc1nnc(NC(=O)c2nc(S(=O)(=O)Cc3cccc(C)c3)ncc2Cl)s1	-101.3*	4.47µM*	?	2.0%	10.3%[7.34 µM]	?
Cc1cccc(C)c1Nc1c(-c2ccccc2Cl)nc2cnccn12	?	-6.5%	-16.4%[46.1 µM]	-11.7%	-21.7%	?
Cc1cc(NC(=O)Nc2cccc([N+](=O)[O-])c2)no1	?	9.0%	/	/	/	/
O=C(NC1CC(=O)N(c2ccccc2)C1)c1cc2ccccc2o1 (stereo unspecified)	?	-24.2%	-0.9%[46.1 µM]	-1.4%[7.34 µM]	-0.7%[7.34 µM]	/
CCc1ccc(NC(=O)CSc2nccn2-c2ccc(OC)cc2)cc1	-99.6*	-23.8%	-25.6%[46.1 µM]	-22.6%	-2.6%	/
CCN(CC)S(=O)(=O)c1ccc(N2CCOCC2)c(NC(=O)c2ccccc2F)c1	-64.6*	-2.6%	?	4.7%	i	?
SMILES	HCMV antiviral	FMDV antiviral	LASV entry inh	VACV Venus inh	Vaccinia mCherry	Marburg entry inh
O=C(Nc1ccc(Cl)c(Cl)c1)Nc1ccc(Br)cc1F	-99.3*	?	?	?	?	?
CC(C)Oc1ccc(CNC(=O)CCCN2C(=O)c3cccnc3Oc3ccc(Cl)cc32)cc1	0.0	-15.9%	1.8%[46.1 µM]	-12.6%	-14.1%	/
CCc1ccc2nc(N3CCC(C(=O)O)CC3)sc2c1	-29.6	-50.1%	/	4.9%	-5.8%	?
COc1ccc(OCc2cccc(C(=O)Nc3cc(C)on3)c2)cc1	113.4	-66.7%	?	/	/	5.8µM*
COc1ccc(-c2cc(C3CCN(c4ccc(C(C)=O)cc4[N+](=O)[O-])CC3)[nH]n2)cc1	-98.3*	17.8µM*	?	/	/	?
Cc1c(C(=O)N/N=C/c2ccccc2)[nH]c2ccc(Cl)cc12	-70.3*	101.4%	/	?	-29.6%	/
CCCCN1CC(COCc2ccccc2)Oc2cccc(Oc3ccc(F)cc3OC)c2S1(=O)=O (stereo unspecified)	-9.9	/	?	/	/	/
O=C(CSc1nc(-c2ccccc2)nc2c1Cc1ccccc1O2)N1CCCCC1	16.5	-23.6%	-13.0%[46.1 µM]	-9.9%	-10.5%	1.5%[46.1 µM]
Nc1nc2c(ncn2[C@H]2C[C@H](O)[C@@H](CO)O2)c(=O)[nH]1	?	-18.3%	/	?	?	/
CSc1nc(N)nc(SCCS(=O)(=O)c2ccc(Cl)cc2)c1C#N	-32.1	?	0.1%	5.62µM*	2.51µM*	?
CCCCn1c(SCC(=O)N(C)C2CCS(=O)(=O)C2)nc2cc(S(N)(=O)=O)ccc21 (stereo unspecified)	-61.1*	-14.1%	/	/	/	/
O=c1[nH]c(=O)c2ncn(C3OC(CO)C(O)C3O)c2[nH]1 (stereo unspecified)	/	/	/	-11.2%	-23.1%	/
Cc1ccc(-c2nnc(Nc3ccc(C(N)=O)cc3)c3ccccc23)cc1S(=O)(=O)N1CCCCC1	-33.1	-19.7%	?	-16.3%	-14.4%	/
COc1cccc(-c2cc(N3CCN(C(=O)c4ccoc4)CC3)n3nc(-c4cccc(Cl)c4)cc3n2)c1	-93.7*	-29.4%	/	?	-25.6%	/
CCCOc1cc(C)nc(-c2ccccc2O)n1	-64.7*	5.0%	6.5%	-4.7%	/	3.5%
CCCCc1c(-c2cccc(OC)c2)ncn1CCc1ccccc1OC	?	25.1µM*	/	?	-9.3%	/
Cc1noc(C)c1C(=O)Nc1ccc(N(C)C)cc1	47.6	?	/	/	/	/
Cc1cc(N2C(=O)C(=O)/C(=C(\O)c3ccc(F)cc3)[C@@H]2c2ccc(F)cc2)no1	/	/	/	/	/	2.2%
O=C(Nc1ccc(F)cc1)c1cccc(N2C(=O)C3C4CCC(C4)C3C2=O)c1 (stereo unspecified)	?	-19.8%	-13.8%	-25.1%	-5.6%	-11.3%
c1ccc(CN2CCC3(CCCc4ccccc43)CC2)cc1	-7.2	?	?	-27.8%	-14.1%	6.31µM*
Cc1ccc(C)n1C1C(=O)N(C)c2ccc(OC(F)(F)F)cc21 (stereo unspecified)	-1.2	/	/	/	/	/
COc1ccccc1-c1nc2cc(C(=O)NC[C@H]3CCc4ccccc4O3)cc(NC(C)=O)c2n1C	/	-4.2%	/	6.8%	-5.0%	/
